Laboratory results reported in PubChem BioAssay AID504842 (National Center for Advancing Translational Sciences (NCATS), 2011).
Out of some 330,000 compounds screened, about 100 (0.03%) were called active. Not shown: some 1% with an inconclusive outcome. Calls follow the shape of the dose curve; as a rule, active = well fitted inhibition curve with a large enough effect; inconclusive = small, poorly fitted or top-dose-only effect; inactive = flat fitted curve, though single readings scatter. This excerpt belongs to a sample that is enriched for actives.

The compounds below were run on Chaperonin Mm-Cpn (Methanococcus maripaludis) (assay: Inhibitors of TCP-1 ring complex (TRiC) of Methanococcus maripaludis (MmCpn): qHTS). Conditions: purified Mm-Cpn ATPase, ADP Transcreener TR-FRET; series mostly up to 76.9 µM; activity, negative = inhibition: at the top concentration.
Excerpt: The eukaryotic chaperonin TRiC (for TCP-1 ring complex) is an essential and conserved chaperone required for the folding and activation of 10-15% of the proteins encoded by the human genome. […] The TRiC complex consist of two stacked 7-9 membered rings, each containing a central cavity. Substrates are folded within the cavity in an ATP-dependent manner. TRiC is a complex of eight different, essential proteins. As each of the genes encoding the eight subunits is essential for cell viability and no protocol has been developed to over-express this enzyme to high levels. That is why several groups studying the TRiC chaperonin have turned to the archaeal homolog of TRiC, Methanococcus maripaludis (Mm-CPN), and have used this enzyme as a model system for the study of the type II chaperonin family. Small molecule inhibitors of the Mm-CPN enzyme would be extremely useful to study the mechanism of chaperonin activity. Importantly, TRiC and Mm-CPN both require ATP hydrolysis for function. Furthermore, the ATP binding sites are highly conserved among these type II chaperonins. This provides us with an easy, well tested and straightforward assay to identify inhibitors of chaperonin activity. The Mm-CPN assay was developed in 1536-well plate format using the HTRF Transcreener ADP assay kit (Cisbio, Bedford, MA). This assay applied the time resolved fluorescence resonance energy transfer (TR-FRET) principle. ATP in the presence of Mm-CPN is converted to ADP + Pi. An antibody labeled with Eu3+-Cryptate specific and bound to ADP labeled with […] (d2) competes with the unlabeled ADP generated by Mm-CPN. The resulting TR-FRET signal is inversely proportional to the concentration of ADP in the sample. In this assay a reduction in TR-FRET signal is observed with ATP turnover. NIH Chemical Genomics Center [NCGC] NIH Molecular Libraries Probe Centers Network [MLPCN] MLPCN Grant: DA030554-01A1 Assay Submitter (PI): Judith Frydman, Stanford University
Purified Mm-CPN was supplied by the laboratory of Dr. Judith Frydman. Protein samples were stored at -80C as single use aliquots. Protein was thawed in ambient temperature water bath and placed on ice once thawed. Buffer was prepared fresh day of screen. The buffer composition below was used to prepare the working solution of the Mm-CPN protein and ATP substrate. The buffer is comprised of 30 mM TRIS pH 7.4, 100mM KCl, 5mM MgCl2, and 1mM DTT. A final concentration of 25nM Mm-CPN and 10uM ATP per well were used in the screen. Instructions according to the manufacturer were followed for the ADP Transcreener kit. Used 1536 well Greiner white, medium binding (MB), solid bottom plates. Plates were read on the PerkinElmer EnVision plate reader using Excitation = 320 nm and Emission = […], 665 nm. Protocol- 1.Dispense 1.5ul per well of working [Mm-CPN] = 50nM (or 75 ng / well) 2.Spin plate at 1000 rpm for 30 seconds 3.23nl of compound transferred per well 4.Incubate at 37degC for 10 minutes 5.Dispense 1.5ul per well of working [ATP] = 20uM 6.Incubate at 37degC for 30 minutes 7.Dispense 3ul per well of Anti-ADP Cryptate / ADP-d2 mix (prepared as instructed by Cisbio) 8.Incubate at ambient for 30 minutes 9.Read using EnVision
% is scaled to controls: 0 for no effect and ±100 for the full control effect; potency is read from the fitted curve at half-maximal effect.
Also: nearly all actives have a fitted effect of over 80% in size.
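For Potency in this document: enzyme at 25 nM with ATP substrate at 10 µM during the reaction.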

activity, negative = inhibition, inactive:
CSc1nc2ccccc2cc1/C=C(\C#N)c1ccc(Cl)cc1Cl 2.17%
COc1ccc(-n2c(C)nn(CC3CC3)c2=O)cc1 -3.12%
CC1CCCCC1NC(=O)CSc1nnc(-c2ccncc2)n1CCCN(C)C (centres undefined) -2.75%
O=C(CCl)Nc1ccc(Sc2ccc(NC(=O)CCl)cc2)cc1 -5.44%
COc1cccc(-n2c(N)cc(=O)nc2SCC(=O)Nc2cc(C)on2)c1 0.0443%
CC(C)C(NC(=O)c1c(F)cccc1F)C(=O)NCc1ccncc1 (centres undefined) -4.23%
CCCCN(CCCC)CCC(O)c1cc2c(Cl)cc(Cl)cc2c2cc(C(F)(F)F)ccc12 (centres undefined) -0.59%
Cn1c(=O)n(C)c2cc(CNc3ccc(N4CCOCC4)c(C(=O)O)c3)ccc21 -1.23%
CSc1nc(-c2ccco2)nn1C(=O)c1ccccc1Cl 2.44%
Cc1cc(Cl)ccc1NNC(=O)c1snnc1C 5.25%
CCCOC1CCCN(C(=O)c2cc(COc3cncc(Cl)c3)on2)C1 (centres undefined) 0.635%
Cc1cccc(N2CCN(S(=O)(=O)c3ccc4[nH]c(=O)c(=O)[nH]c4c3)CC2C)c1 (centres undefined) -2.27%
O=C(COC(=O)Cn1[nH]c(=O)c2ccccc2c1=O)Nc1ncc(Cl)cc1Cl 0.0983%
CC(=O)N(C)c1ccc(NC(=O)C(F)(F)F)cc1 0.394%
CCCCc1ccc(NC(=O)CN2C(=O)NC(Cc3ccccc3)C2=O)cc1 (centres undefined) -0.0707%
CCn1cc(C(=O)NCc2ccc(OC)cc2OC)c(=O)c2ccc(C)nc21 0.0766%
C/C=N/N(c1ccccc1)c1ccccc1 -0.868%
O=C(CCC(=O)Nc1ccccc1)N/N=C/c1ccccc1F 0.276%
CCOc1ccccc1N1CCN(C(=O)c2ccc3[nH]c(C)c(C)c3c2)CC1 0.339%
CCCSC1=C(C#N)C(c2ccccc2C)C(C(=O)OC)C(=O)N1 (centres undefined) 0.631%
Cc1nn(-c2ccccc2)nc1C(=O)OCC(=O)N1CCCCC1C (centres undefined) -2.18%
Cn1c2cc(B(O)O)sc2c2cnn(Cc3ccccc3F)c(=O)c21 -0.659%
CSCC[C@H](NC(=O)CCCn1nnc2ccccc2c1=O)C(=O)O -0.098%
O=C(CN1CCCSc2ccccc21)N1CCN(S(=O)(=O)c2ccccc2)CC1 -5.83%
CC(=O)Nc1cccc(C(=O)OCC(=O)NCc2cc(C)c(O)c(C)c2)c1 0.893%
CSCCC(NC(=O)c1ccccc1)C(=O)N1CCN(Cc2ccc(Cl)cc2)CC1 (centres undefined) 0.977%
Cn1c(N)c(C(=O)COC(=O)c2cccc(S(=O)(=O)N3CCOCC3)c2)c(=O)n(C)c1=O -2.55%
CCOc1ccccc1NS(=O)(=O)c1cc2c3c(c1)C(C)C(=O)N3CCC2 (centres undefined) -0.707%
CCOC(=O)Cc1csc(SCc2cc(=O)oc3cc(O)ccc23)n1 0.962%
CCc1ccc(Nc2nnc(SCC(=O)c3ccc4c(c3)NC(=O)CO4)s2)cc1 -6.83%
CCOC(=O)c1sc(NC(=O)CSc2nc3c(c(=O)n2-c2ccccc2)SCC3)c(C(=O)OCC)c1C -1.33%
Cc1ccc(NS(=O)(=O)c2ccc3c(c2)CC(=O)N3)cc1Cl -0.241%
CCOC(=O)c1c(CNCc2ccccc2F)c2sc(C)cc2n1C 0.937%
O=C(Cn1nc([N+](=O)[O-])nc1Br)NC1CCCCC1 2.19%
CC(C)CNC(=O)C(=O)Nc1ccc(N(C)C)cc1 -10.1%
c1csc(-c2nnc(COc3ccc4c(c3)OCO4)o2)c1 0.221%
Cc1ccc(S(=O)(=O)N(Cc2cccc([N+](=O)[O-])c2)C(=O)N2CCN(C)CC2)cc1 1.85%
CCOC(=O)CN1C(=O)N[C@@H](c2ccc(Br)cc2)C(C(C)=O)=C1C 0.237%
CCOCc1c(C(=O)N2CCN(Cc3ccc(Br)s3)CC2)oc2ccccc12 0.351%
Cc1cc(S(=O)(=O)NCc2ccccn2)c(Cl)cc1Cl -1.27%
O=C(CSc1nnc(CN2CCCC2)n1-c1ccc(F)cc1)c1ccc2c(c1)OCO2 -11%
CC(=O)Nc1cccc2c1[n+]([O-])c(C)c(C)[n+]2[O-] 0.959%
FC(F)(F)c1ccc(CN2C[C@@H]3C(c4ccccc4)C4(c5ccccc5)CC3(C4)[C@H]2c2ccccc2)cc1 (some centres undefined) -1.8%
CCOc1ccc(NC(=O)CN(C)C(=O)c2cccc(S(=O)(=O)N3CCCC3)c2)cc1OCC 2%
CCOc1ccc(NC(=O)CN(C)C(=O)CSc2ccccc2)cc1OCC -1.05%
COc1ccc2c3c(c(=O)oc2c1)C1O[C@](CCCCN2C(=O)c4ccccc4C2=O)(Cc2c1ccc1ccccc21)O3 1.5% [at 15.4 µM]
Cc1cc(NC(=O)/C=C/C(=O)N(c2ccccc2C)C(C(=O)NC2CCCC2)c2ccc(F)cc2)no1 (centres undefined) 0.316%
CCCN1CCn2c3c(c4cc(Br)ccc42)CCCC31 (centres undefined) 2.19%
CC(C)OC(=O)C(C#N)c1nc2ccccc2nc1N1CCN(Cc2ccc3c(c2)OCO3)CC1 (centres undefined) -0.332%
CCOC(=O)c1ccccc1NC(=O)COC(=O)C(Cc1c[nH]c2ccccc12)NC(C)=O (centres undefined) -1.13%
O=S(=O)(Nc1ccc(Oc2ncccn2)c(Cl)c1)c1ccc(F)cc1 -0.624%
Cc1cc(=O)oc2cc(OCC(=O)Nc3nnc(C4CC4)s3)ccc12 -0.34%

Potency, active:
CN(C)c1ccc(N/C=C/C(=O)C(F)(F)F)cc1 25.1 µM
O=C(Nc1ccncc1)c1cc(-c2ccccn2)nc2ccc(Br)cc12 44.7 µM
